The record followed here is PubChem BioAssay (Tox21).

Test [1] deals with Thyrotropin-releasing hormone receptor (Homo sapiens) (UniProt P34981). In words: qHTS assay to identify small molecule agonists of the thyrotropin-releasing hormone receptor (TRHR) signaling pathway (AID 1346891; calls by dose curve; also: series mostly up to about 58 µM). A digest of the protocol: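 Agonist-mode intracellular calcium readout: kinetic fluorescence over 3 min at 1 s intervals after compound addition to TRHR-HEK293 cells (18 h seeded, 2 h dye-loaded at 37 C). Fifteen concentrations, triplicates.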
On the technique in general: qHTS replaces the single test concentration by a dilution series.

Test [2] in a line: Human pregnane X receptor (PXR) small molecule agonists, qHTS cell viability counter screen (AID 1346977). Also: nearly all actives have a fitted effect of over 50% in size. Also: potency is read from the fitted curve at half-maximal effect. Summed up: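 Same-well viability read: CellTiter-Fluor added after 23 hr compound exposure, fluorescence measured 1 hr later. Cells were PXR-Luc HepG2 seeded at 2,000/well in 5% charcoal-stripped FBS medium, rested 5 hr before dosing at 37 C.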
A short description of test [3]: Caspase-3/7 induction in HepG2 cells by small molecules, qHTS assay (AID 1346978). Also: nearly all actives have a fitted effect of over 15% in size. Also: potency is read from the fitted curve at half-maximal effect. Summed up: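 Caspase-3/7 induction was measured by Caspase-Glo 3/7 luminescence (30 min, room temperature) after a 17 hr compound exposure of wild-type HepG2 cells seeded at 2,000 per well and pre-incubated 5 hr.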
A short description of test [4]: Caspase-3/7 induction in CHO-K1 cells by small molecules, qHTS cell viability counter screen (AID 1346979). Also: nearly all actives have a fitted effect of over 35% in size. Also: potency is read from the fitted curve at half-maximal effect. A digest of the protocol:
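Cytotoxicity counter screen: CellTiter-Fluor added to compound-treated wild-type CHO-K1 cells at 16 h (37C, 5% CO2), fluorescence measured 1 h later; same wells as caspase-3/7 measurement.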

Test [5] can be described thus: Caspase-3/7 induction in CHO-K1 cells by small molecules, qHTS assay (AID 1346980). Also: nearly all actives have a fitted effect of over 15% in size. Also: potency is read from the fitted curve at half-maximal effect. A digest of the protocol: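 Luminescent Caspase-Glo 3/7 read (30min, room temperature) quantified apoptosis induction. Cells were wild-type CHO-K1, treated with compound for 17hr at 37 C and 5% CO2.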
The nature of test [6]: Caspase-3/7 induction in HepG2 cells by small molecules, qHTS cell viability counter screen (AID 1346981). Also: nearly all actives have a fitted effect of over 30% in size. Also: potency is read from the fitted curve at half-maximal effect. A digest of the protocol:
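After a 5-hr attachment period at 37 C and 5% CO2, wild-type HepG2 cells received compounds in DMSO. Sixteen hours later CellTiter-Fluor was dispensed and the fluorescent signal quantified after a further hour.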

The target of test [7] is Nuclear receptor subfamily 1 group I member 2 (Homo sapiens) (UniProt O75469). In words: Human pregnane X receptor (PXR) small molecule agonists, qHTS assay (AID 1346982). Also: nearly all actives have a fitted effect of over 35% in size. Also: potency is read from the fitted curve at half-maximal effect. Summed up: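 Tox21 qHTS; PXR-Luc HepG2; compounds pinned from DMSO; 24 hr, 37 C; ONE-Glo luciferase detection, 30 min room temperature.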
Test [8] has as its target Cytochrome P450 2D6 (Homo sapiens) (UniProt P10635). In words: Cytochrome P450 Family 2 Subfamily D Member 6 (CYP2D6) small molecule antagonists: luciferase reporter qHTS assay (AID 1671196). Also: nearly all actives have a fitted effect of over 50% in size. Also: potency is read from the fitted curve at half-maximal effect. A digest of the protocol: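 Room-temperature luminescent CYP2D6 activity assay: compound preincubated 10 min with enzyme–substrate mix, NADPH-initiated reaction 1 h, detection reagent 20 min before reading.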
On the technique in general: In a reporter assay the amount or activity of a reporter protein is the signal.

For test [9], the target named is Nuclear receptor subfamily 1 group I member 2 (Rattus norvegicus) (UniProt Q9R1A7). Nature of the test: Rat pregnane X receptor (rPXR) activation by small molecules, qHTS assay (AID 1346983). Also: nearly all actives have a fitted effect of over 20% in size. The settings on record: rPXR luciferase reporter cells, One-Glo luminescence, 24 h; max activation: stronger effect = higher value. Summed up:
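Luminescent readout (One-Glo luciferase, 30 min room temperature) followed 24 hr compound treatment at 37 C of rPXR cells plated 2,000 per well and preincubated 5hr; qHTS format with compounds delivered in DMSO.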

The target of test [10] is Nuclear receptor subfamily 1 group I member 2 (Homo sapiens) (UniProt O75469). In words: Human pregnane X receptor (PXR) activation by small molecules, qHTS assay (AID 1346985). Also: nearly all actives have a fitted effect of over 40% in size. A digest of the protocol: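 DPX-2 cells (HepG2 co-transfected with a PXR response element and a CYP3A4-promoter luciferase construct) were seeded at 2,000 per well, rested 5 hr at 37C, then exposed to DMSO-dissolved compounds for 24 hr. Activation was read as luciferase luminescence.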

Several values for one entry are separate records, joined by “and”; a condition that tells them apart may be missing. Equal values may be shown once. Inconclusive results are not listed. The source holds several records for some structures; these can differ, active in one and inactive in another. Activity calls are given as the source filed them. Unless noted, calls follow the shape of the dose curve; as a rule, active = well fitted curve in the direction sought with a large enough effect in the repeat runs; inconclusive = weak or mixed curves; inactive = no such curve, though single readings can be large; an effect the other way counts as inactive or inconclusive.
% is scaled to controls: 0 for no effect and ±100 for the full control effect.

Sequence of Cytochrome P450 2D6 (Homo sapiens) (P10635 whole entry, looked up): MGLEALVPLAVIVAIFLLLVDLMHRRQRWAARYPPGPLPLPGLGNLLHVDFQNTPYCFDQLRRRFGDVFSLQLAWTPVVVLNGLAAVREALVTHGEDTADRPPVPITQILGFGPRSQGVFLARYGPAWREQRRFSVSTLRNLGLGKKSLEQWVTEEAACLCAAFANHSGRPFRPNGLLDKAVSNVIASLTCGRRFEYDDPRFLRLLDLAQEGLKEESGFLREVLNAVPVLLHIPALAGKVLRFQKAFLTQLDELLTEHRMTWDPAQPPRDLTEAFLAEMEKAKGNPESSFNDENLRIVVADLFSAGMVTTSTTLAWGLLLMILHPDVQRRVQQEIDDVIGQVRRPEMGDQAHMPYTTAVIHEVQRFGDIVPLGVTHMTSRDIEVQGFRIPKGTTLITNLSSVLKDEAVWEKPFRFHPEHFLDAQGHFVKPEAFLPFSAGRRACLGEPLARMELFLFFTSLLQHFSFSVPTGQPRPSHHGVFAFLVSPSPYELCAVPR
Sequence of Nuclear receptor subfamily 1 group I member 2 (Homo sapiens) (O75469 whole entry, looked up): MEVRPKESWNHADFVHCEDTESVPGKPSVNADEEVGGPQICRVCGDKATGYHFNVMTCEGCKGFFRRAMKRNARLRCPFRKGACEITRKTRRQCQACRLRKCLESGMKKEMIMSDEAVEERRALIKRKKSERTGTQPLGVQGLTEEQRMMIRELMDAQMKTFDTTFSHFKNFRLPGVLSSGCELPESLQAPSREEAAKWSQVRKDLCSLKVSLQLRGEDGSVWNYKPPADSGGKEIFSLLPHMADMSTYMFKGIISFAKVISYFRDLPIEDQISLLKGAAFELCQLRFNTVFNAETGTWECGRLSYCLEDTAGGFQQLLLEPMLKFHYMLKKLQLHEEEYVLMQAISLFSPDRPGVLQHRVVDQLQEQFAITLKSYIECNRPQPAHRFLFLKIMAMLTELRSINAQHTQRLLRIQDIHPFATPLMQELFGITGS
Sequence of Nuclear receptor subfamily 1 group I member 2 (Rattus norvegicus) (Q9R1A7 whole entry, looked up): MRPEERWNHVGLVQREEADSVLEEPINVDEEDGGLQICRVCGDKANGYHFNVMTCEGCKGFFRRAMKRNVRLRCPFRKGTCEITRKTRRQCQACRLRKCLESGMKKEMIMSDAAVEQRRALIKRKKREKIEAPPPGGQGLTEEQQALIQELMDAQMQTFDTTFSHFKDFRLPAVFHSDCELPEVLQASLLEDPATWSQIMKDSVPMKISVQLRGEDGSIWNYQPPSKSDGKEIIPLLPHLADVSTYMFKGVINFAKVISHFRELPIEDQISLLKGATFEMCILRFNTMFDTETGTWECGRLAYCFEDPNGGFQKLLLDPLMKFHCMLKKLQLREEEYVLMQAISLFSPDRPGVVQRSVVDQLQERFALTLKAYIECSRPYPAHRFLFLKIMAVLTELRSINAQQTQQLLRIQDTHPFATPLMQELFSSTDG
Sequence of Thyrotropin-releasing hormone receptor (Homo sapiens) (P34981 whole entry, looked up): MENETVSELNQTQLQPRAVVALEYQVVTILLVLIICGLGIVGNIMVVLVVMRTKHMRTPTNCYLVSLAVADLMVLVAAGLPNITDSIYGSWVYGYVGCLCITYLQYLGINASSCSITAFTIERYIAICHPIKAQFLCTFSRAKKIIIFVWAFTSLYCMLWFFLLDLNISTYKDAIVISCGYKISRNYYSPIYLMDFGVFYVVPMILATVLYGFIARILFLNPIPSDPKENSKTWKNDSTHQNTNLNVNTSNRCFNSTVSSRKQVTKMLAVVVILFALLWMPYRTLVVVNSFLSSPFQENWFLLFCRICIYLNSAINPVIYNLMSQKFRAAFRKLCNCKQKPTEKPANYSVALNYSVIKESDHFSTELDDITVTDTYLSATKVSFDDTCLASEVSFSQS

`c1ccc2c(c1)c1cccc3ccc4cccc2c4c31`: the Potency result in [1], in [2], in [3], in test [4], in test [5] and in test [6] was “inactive” throughout. For the same molecule, the Potency entry in test [7] was “inactive”.
With `CCCCCCCCCC(=O)OC`, the Potency result in test [1], in test [2], in test [3], in test [4], in test [5] and in test [6] was “inactive” in each case. Also, the Potency entry in [8] is “inactive”. Moreover, the Potency in test [7] is 47.7 µM (active) and inactive.
Turning to `CC(C)CC(C)(O)C#CC(C)(O)CC(C)C` (centres undefined), the Potency result in test [1], in test [3] and in [6] was “inactive” each time. Besides, the Potency was 31.6 µM (active) and inactive in test [2]; 15 µM (active) and inactive in test [4]; 42.4 µM (active) and inactive in [5].
For `O=C(COc1ccc(Cl)cc1)N1CCN(Cc2ccc3c(c2)OCO3)CC1`, the Potency result in test [1], in [2], in [3], in [4], in test [5] and in test [6] was “inactive” throughout. For the same molecule, in test [10], the Potency entry is “inactive”. For the same molecule, the Potency in test [7] is 34.4 µM (active) and inactive; in [8], 1.59 µM (active) and 2.45 µM (active). For the same molecule, in test [9], the max activation is 0.0978% (inactive).
Consider `CC(C)=CCCC(C)CCO` (centres undefined), for which the Potency result in test [1], in test [2], in [3], in [4], in [5] and in test [6] was “inactive” throughout. In addition, the Potency entry in [7] and in test [8] was “inactive” in each case.
Regarding `CC(C)(C)NC(=O)[C@H]1CC[C@H]2[C@@H]3CC[C@H]4NC(=O)C=C[C@]4(C)[C@H]3CC[C@]12C`, the Potency entry in test [1], in test [2], in [3], in test [4], in test [5] and in test [6] was “inactive” throughout. The Potency entry in test [10] and in test [8] was “inactive” each time. In test [7], the Potency was 48.6 µM (active). Moreover, in [9], the max activation is -2.95% (inactive).
On to `OC[C@H]1O[C@@H]2O[C@H]3[C@H](O)[C@@H](O)[C@@H](O[C@H]4[C@H](O)[C@@H](O)[C@@H](O[C@H]5[C@H](O)[C@@H](O)[C@@H](O[C@H]6[C@H](O)[C@@H](O)[C@@H](O[C@H]7[C@H](O)[C@@H](O)[C@@H](O[C@H]8[C@H](O)[C@@H](O)[C@@H](O[C@H]1[C@H](O)[C@H]2O)O[C@@H]8CO)O[C@@H]7CO)O[C@@H]6CO)O[C@@H]5CO)O[C@@H]4CO)O[C@@H]3CO`, for which the Potency result in test [1], in [2], in test [3], in test [4], in test [5] and in test [6] was “inactive” each time. Further, the Potency entry in [7] and in test [10] was “inactive” throughout. Also, the max activation in [9] is -2.34% (inactive).
For the molecule `COc1cccc2c1C(=O)c1c(O)c3c(c(O)c1C2=O)C[C@@](O)(C(=O)CO)C[C@@H]3O[C@H]1C[C@H](N)[C@H](O)[C@H](C)O1`, the Potency result in [1], in [5], in [7] and in [10] was “inactive” in each case. Also, the Potency was 1.72 µM (active) and 6.68 µM (active) in test [2]; 5.96 µM (active) in test [3]; 9.67 µM (active) and 21.1 µM (active) in test [4]; 3.85 µM (active) and 11.9 µM (active) in [6]. The max activation in [9] was -0.0344% (inactive) and 3.76% (inactive).
With `CC(=O)Oc1ccccc1C(=O)Nc1ncc([N+](=O)[O-])s1`, the Potency entry in [1], in [3], in [5] and in [10] was “inactive” each time. Further, the Potency in test [2] is 12.4 µM (active) and 16.8 µM (active); in test [4], 12.4 µM (active) and 18.8 µM (active); in test [6], 15.7 µM (active) and 21.1 µM (active); in test [7] it was 11.1 µM (active) and 2.11 µM (active); in test [8], 7.25 µM (active) and 7.76 µM (active). The max activation in test [9] is -18.4% (inactive).
On to `Nc1ncn([C@@H]2O[C@H](CO)[C@@H](O)[C@H]2O)c(=O)n1`, for which the Potency entry in test [1], in [3], in test [5], in test [10] and in test [8] was “inactive” each time. In addition, the Potency is 3.06 µM (active) and 3.76 µM (active) in [2]; 2.17 µM (active) and 2.98 µM (active) in test [4]; 1.72 µM (active) and 2.98 µM (active) in [6]; 4.33 µM (active) and 10.6 µM (active) in test [7]. Moreover, the max activation in test [9] is -11.1% (inactive).
Regarding `CC1=CCC(C(C)(C)O)CC1` (centres undefined), the Potency entry in test [1], in [2], in test [3], in [4], in test [5] and in [6] was “inactive” throughout. Besides, the Potency entry in test [10] and in test [8] was “inactive” throughout. The Potency in test [7] was 54.8 µM (active) and inactive. In test [9], the max activation was -1.16% (inactive).
Turning to `O=C1c2cccc(O)c2C(=O)c2c(O)cccc21`, the Potency result in test [1], in [2], in test [3], in [4], in test [5] and in test [6] was “inactive” throughout. The Potency entry in [7], in test [10] and in [8] was “inactive” throughout. In addition, the max activation in test [9] is -1.61% (inactive).
Take `CCCCC(CC)COCC1CO1` (centres undefined): the Potency entry in test [1], in [2], in test [3], in [4], in test [5] and in test [6] was “inactive” throughout. Further, the Potency entry in [7] and in [8] was “inactive” throughout.
As for `O=C(c1ccccc1)c1ccccc1O`, the Potency entry in [1], in test [2], in test [3], in [4], in test [5] and in test [6] was “inactive” throughout. For the same molecule, the Potency result in [7] was “inactive”. For the same molecule, the Potency in [8] was 40.9 µM (active).
As for `CCCc1c(OCCCCc2nn[nH]n2)ccc(C(C)=O)c1O`, the Potency result in test [1], in [2], in [3], in test [4], in test [5] and in test [6] was “inactive” each time. Besides, in test [8], the Potency result was “inactive”. The Potency in test [7] is 61.1 µM (active) and inactive.
For `COC(=O)CCC(=O)OC`, the Potency result in test [1], in test [2], in test [3], in test [4], in test [5] and in test [6] was “inactive” throughout. In addition, the Potency entry in [8] was “inactive”. Besides, the Potency in test [7] was 56 µM (active) and inactive.
In the case of `O=CCc1ccccc1`, the Potency entry in test [1], in test [2], in test [3], in test [4], in test [5] and in [6] was “inactive” in each case. Also, the Potency entry in test [7] and in [8] was “inactive” each time.
With `C[Si](C)(C)O[Si](C)(C)C`, the Potency entry in test [1], in [2], in test [3], in test [4], in test [5] and in test [6] was “inactive” in each case. The Potency result in [10] and in test [8] was “inactive” throughout. Further, in test [7], the Potency is 68.2 µM (active) and inactive. Also, the max activation in test [9] was -1.76% (inactive).
As for `C#C[C@]1(O)CC[C@H]2[C@@H]3CCc4cc(OC)ccc4[C@H]3CC[C@@]21C`, the Potency entry in test [1], in test [2], in test [3], in test [5], in test [6] and in test [8] was “inactive” throughout. Also, the Potency in [4] was 27.3 µM (active) and 18.8 µM (active); in test [7] it was 21.7 µM (active) and 18.8 µM (active). Moreover, in test [9], the max activation was 4.03% (inactive).
As to `O=C(O)c1ccccc1Nc1cccc(C(F)(F)F)c1`, the Potency entry in [1], in test [2], in test [3], in test [4], in test [5] and in test [6] was “inactive” in each case. Besides, the Potency result in [8] is “inactive”. Further, the Potency in test [7] was 30.6 µM (active) and inactive.
